# Results taken from PubChem BioAssay.
# Calls of active or inactive are those of the source.
# Assays:
# [1] = tested on: Plasmodium falciparum Sir2 (PF13_0152, Sir2A); assay: pfSir2 binders on small-molecule microarrays, primary screen, biochemical, small-molecule microarray, 635 nm fluorescence (AID 1098); settings: small-molecule microarray binding, fluorescence 635 nm; higher = more signal;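 note: score merges spot fluorescence intensity with its signal-to-noise ratio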
# [2] = small-molecule microarray binders of probe aDKK1, primary screen, biochemical, biotinylated probe, 635/667 nm fluorescence (AID 1099); settings: higher = more signal;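 note: score merges 667nm spot fluorescence with signal to noise across triplicate slides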
# [3] = small-molecule microarray binders of probe aCHRDL2, primary screen, biochemical, biotinylated probe, 635/667 nm fluorescence (AID 1100); settings: higher = more signal
# [4] = splicing luciferase reporter signal modulators, primary screen, spliceosome inhibition project, cell-based, HEK293, splice +/- reporter (AID 1101); settings: luminescence, 24 h, higher = more signal, called active from +8 up or from −8 down;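 note: HEK293 cells carrying a splicing-competent luciferase reporter gene; test concentration not given here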
# [5] = molecular target: Fibroblast growth factor 10 (Homo sapiens) (UniProt O15520); assay: FGF10 binders on small-molecule microarrays, primary screen, biochemical, small-molecule microarray, 635 nm fluorescence (AID 1102); settings: FGF10 binding, fluorescence 635 nm, higher = more signal
# [6] = tested on: glycogen synthase kinase-3 (GSK3A per assay name; protocol says GSK3B); assay: GSK3 binders on small-molecule microarrays, primary screen, biochemical, small-molecule microarray, 635 nm fluorescence, GSK3A (AID 1103); settings: small-molecule microarray binding, fluorescence 635 nm; higher = more signal; note: the record names both GSK3A and GSK3B
# [7] = molecular target: Epidermal growth factor receptor (Homo sapiens) (UniProt P00533); assay: EGFR binders on small-molecule microarrays, primary screen, biochemical, small-molecule microarray, 635 nm fluorescence (AID 1104); settings: EGFR binding, higher = more signal;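 note: score merges 667 nm emission intensity with spot signal to noise over triplicate slides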
# [8] = molecular target: Follistatin-related protein 3 (Homo sapiens) (UniProt O95633); assay: FSTL3 binders on small-molecule microarrays, primary screen, biochemical, small-molecule microarray, 635 nm fluorescence (AID 1105); settings: FSTL3 binding, higher = more signal;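 note: score merges emission near 667 nm and signal to noise per printed spot across three slides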
# [9] = molecular target: Dickkopf-related protein 1 (Homo sapiens) (UniProt O94907); assay: DKK1 binders on small-molecule microarrays, primary screen, biochemical, small-molecule microarray, 635 nm fluorescence scan (AID 1106); settings: DKK1 binding, higher = more signal;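 note: score merges emission near 667 nm with signal to noise over three replicate slides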
# [10] = tested on: Inhibin beta A chain (activin A); assay: INHBA (activin A) binders on microarrays, primary screen, biochemical, small-molecule microarray, 635 nm fluorescence scan (AID 1107); settings: small-molecule microarray binding, higher = more signal;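 note: mouse activin A protein probed at 4.33 µg/mL on printed slides; score merges bound-protein fluorescence near 667 nm with spot signal-to-noise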
# [11] = tested on: Human papillomavirus type 1a protein E7 (residues 44-93); assay: HPV1a E7 fragment binders on microarrays, primary screen, biochemical, small-molecule microarray, residues 44-93, 635 nm fluorescence (AID 1108); settings: small-molecule microarray binding, fluorescence 635 nm; higher = more signal;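 note: E7 fragment applied at 1 µg/mL in TBST for 1 h at 4 C; score combines spot fluorescence with its signal to noise ratio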
# [12] = modulators of HCV replicon luciferase signal, primary screen, HCV replication inhibitor project, Huh7 cells, luciferase reporter (AID 1109); settings: 48 h, higher = more signal;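 note: huh7 hepatoma cells harbouring a luciferase neomycin HCV replicon reporter; luciferase luminescence as measure of HCV replicon replication; test concentration not given here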
# [13] = molecular target: Left-right determination factor 2 (Homo sapiens) (UniProt O00292); assay: LEFTY2 binders on small-molecule microarrays, primary screen, biochemical, small-molecule microarray, 635 nm fluorescence scan (AID 1110); settings: LEFTY2 binding, higher = more signal
# [14] = molecular target: Calmodulin-1 (Homo sapiens) (UniProt P0DP23); assay: CALM1 binders on microarrays, EGTA buffer, profiling panel, biochemical, small-molecule microarray, Cy5-labelled CALM1 (AID 1111); settings: Cy5-CALM1 binding fluorescence, higher = more signal;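 note: labelled calmodulin applied in Tris saline Tween buffer holding calcium plus EGTA and DTT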
# [15] = molecular target: Calmodulin-1 (Homo sapiens) (UniProt P0DP23); assay: calcium-bound CALM1 binders on microarrays, profiling panel, artefact control for SMM control-protein annotation, biochemical, small-molecule microarray, Cy5-labelled CALM1, plus calcium (AID 1112); settings: Cy5-CALM1 binding fluorescence, higher = more signal;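 note: score merges spot fluorescence with signal to noise from triplicate slides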
# [16] = small-molecule microarray binders of probe aWnt5a, primary screen, biochemical, biotinylated probe, 635/667 nm fluorescence (AID 1113); settings: higher = more signal;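 note: score merges 667 nm fluorescence intensity with signal-to-noise per printed feature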
# [17] = small-molecule microarray binders of probe aShh, primary screen, biochemical, biotinylated probe, 635/667 nm fluorescence (AID 1114); settings: higher = more signal;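 note: probe is biotin-labelled aShh protein from a stem cell growth factor screen; measures binding of labelled protein to compounds printed on the slide; score merges feature fluorescence at 667 nm with signal-to-noise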
# [18] = small-molecule microarray binders of probe aNog, primary screen, biochemical, biotinylated probe, 635/667 nm fluorescence (AID 1115); settings: higher = more signal;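 note: probe is biotinylated aNog protein used at 0.15 µg/mL for 1 h at 4 C; z-score combines 667 nm fluorescence of each spot with its signal to noise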
# [19] = molecular target: Torsin-1A-interacting protein 1 (Homo sapiens) (UniProt Q5JTV8); assay: LAP1 binders from COS7 cell lysate, primary screen, small-molecule microarray, 635/667 nm fluorescence (AID 1116); settings: COS7-hLAP1 lysate binding, 635 nm fluorescence, higher = more signal
# [20] = molecular target: Alpha-bungarotoxin (Bungarus multicinctus) (UniProt P60615); assay: alpha-bungarotoxin binders on microarray, profiling panel, artefact control for SMM control protein annotation, biochemical, small-molecule microarray, Alexa647 label, 635/667 nm fluorescence (AID 1117); settings: alpha-BTX-A647 binding fluorescence, higher = more signal
# Chain of Alpha-bungarotoxin (Bungarus multicinctus) (P60615 whole entry, looked up): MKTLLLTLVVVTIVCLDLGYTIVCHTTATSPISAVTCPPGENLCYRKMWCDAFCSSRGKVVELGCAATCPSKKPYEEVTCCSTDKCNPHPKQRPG
# Chain of Dickkopf-related protein 1 (Homo sapiens) (O94907 whole entry, looked up): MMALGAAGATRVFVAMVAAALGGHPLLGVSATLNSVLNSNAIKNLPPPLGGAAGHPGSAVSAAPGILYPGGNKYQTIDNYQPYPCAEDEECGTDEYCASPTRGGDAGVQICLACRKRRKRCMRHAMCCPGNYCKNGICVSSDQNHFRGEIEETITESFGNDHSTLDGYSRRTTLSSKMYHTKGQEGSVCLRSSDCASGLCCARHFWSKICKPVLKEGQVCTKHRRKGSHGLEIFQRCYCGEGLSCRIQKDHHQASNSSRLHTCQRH
# Chain of Follistatin-related protein 3 (Homo sapiens) (O95633 whole entry, looked up): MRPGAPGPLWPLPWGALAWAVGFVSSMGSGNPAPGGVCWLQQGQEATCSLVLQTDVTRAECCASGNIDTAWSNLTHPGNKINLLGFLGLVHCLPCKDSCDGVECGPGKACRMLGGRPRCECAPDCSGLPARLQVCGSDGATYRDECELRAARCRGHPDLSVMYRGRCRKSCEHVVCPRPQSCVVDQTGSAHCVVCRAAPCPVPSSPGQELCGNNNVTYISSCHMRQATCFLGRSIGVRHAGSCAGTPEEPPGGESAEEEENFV
# Chain of Left-right determination factor 2 (Homo sapiens) (O00292 whole entry, looked up): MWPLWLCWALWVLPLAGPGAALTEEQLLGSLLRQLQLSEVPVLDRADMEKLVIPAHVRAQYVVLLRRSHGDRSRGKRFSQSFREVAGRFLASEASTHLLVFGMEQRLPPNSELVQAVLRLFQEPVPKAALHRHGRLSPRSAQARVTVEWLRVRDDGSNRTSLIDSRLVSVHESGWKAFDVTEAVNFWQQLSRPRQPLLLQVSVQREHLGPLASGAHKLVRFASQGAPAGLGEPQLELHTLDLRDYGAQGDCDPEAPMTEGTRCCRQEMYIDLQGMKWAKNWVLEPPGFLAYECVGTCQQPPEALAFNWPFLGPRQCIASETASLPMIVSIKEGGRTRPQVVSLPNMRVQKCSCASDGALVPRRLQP
# Chain of Torsin-1A-interacting protein 1 (Homo sapiens) (Q5JTV8 whole entry, looked up): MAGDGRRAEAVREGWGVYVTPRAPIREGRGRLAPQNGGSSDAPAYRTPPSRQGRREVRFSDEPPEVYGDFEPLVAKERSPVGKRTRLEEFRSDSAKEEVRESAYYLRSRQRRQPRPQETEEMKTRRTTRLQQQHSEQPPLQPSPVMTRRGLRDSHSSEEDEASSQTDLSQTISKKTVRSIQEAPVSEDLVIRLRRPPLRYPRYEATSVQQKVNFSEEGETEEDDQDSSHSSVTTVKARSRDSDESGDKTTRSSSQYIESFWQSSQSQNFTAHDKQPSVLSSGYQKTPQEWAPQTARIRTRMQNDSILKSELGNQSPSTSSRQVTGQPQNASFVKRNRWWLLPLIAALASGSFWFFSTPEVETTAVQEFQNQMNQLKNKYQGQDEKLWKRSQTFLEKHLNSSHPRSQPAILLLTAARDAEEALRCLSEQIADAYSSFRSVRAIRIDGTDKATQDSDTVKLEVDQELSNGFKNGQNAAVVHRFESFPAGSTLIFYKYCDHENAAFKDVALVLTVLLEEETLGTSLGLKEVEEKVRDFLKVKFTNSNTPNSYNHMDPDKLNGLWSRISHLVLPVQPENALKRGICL
# Chain of Epidermal growth factor receptor (Homo sapiens) (P00533 whole entry, looked up): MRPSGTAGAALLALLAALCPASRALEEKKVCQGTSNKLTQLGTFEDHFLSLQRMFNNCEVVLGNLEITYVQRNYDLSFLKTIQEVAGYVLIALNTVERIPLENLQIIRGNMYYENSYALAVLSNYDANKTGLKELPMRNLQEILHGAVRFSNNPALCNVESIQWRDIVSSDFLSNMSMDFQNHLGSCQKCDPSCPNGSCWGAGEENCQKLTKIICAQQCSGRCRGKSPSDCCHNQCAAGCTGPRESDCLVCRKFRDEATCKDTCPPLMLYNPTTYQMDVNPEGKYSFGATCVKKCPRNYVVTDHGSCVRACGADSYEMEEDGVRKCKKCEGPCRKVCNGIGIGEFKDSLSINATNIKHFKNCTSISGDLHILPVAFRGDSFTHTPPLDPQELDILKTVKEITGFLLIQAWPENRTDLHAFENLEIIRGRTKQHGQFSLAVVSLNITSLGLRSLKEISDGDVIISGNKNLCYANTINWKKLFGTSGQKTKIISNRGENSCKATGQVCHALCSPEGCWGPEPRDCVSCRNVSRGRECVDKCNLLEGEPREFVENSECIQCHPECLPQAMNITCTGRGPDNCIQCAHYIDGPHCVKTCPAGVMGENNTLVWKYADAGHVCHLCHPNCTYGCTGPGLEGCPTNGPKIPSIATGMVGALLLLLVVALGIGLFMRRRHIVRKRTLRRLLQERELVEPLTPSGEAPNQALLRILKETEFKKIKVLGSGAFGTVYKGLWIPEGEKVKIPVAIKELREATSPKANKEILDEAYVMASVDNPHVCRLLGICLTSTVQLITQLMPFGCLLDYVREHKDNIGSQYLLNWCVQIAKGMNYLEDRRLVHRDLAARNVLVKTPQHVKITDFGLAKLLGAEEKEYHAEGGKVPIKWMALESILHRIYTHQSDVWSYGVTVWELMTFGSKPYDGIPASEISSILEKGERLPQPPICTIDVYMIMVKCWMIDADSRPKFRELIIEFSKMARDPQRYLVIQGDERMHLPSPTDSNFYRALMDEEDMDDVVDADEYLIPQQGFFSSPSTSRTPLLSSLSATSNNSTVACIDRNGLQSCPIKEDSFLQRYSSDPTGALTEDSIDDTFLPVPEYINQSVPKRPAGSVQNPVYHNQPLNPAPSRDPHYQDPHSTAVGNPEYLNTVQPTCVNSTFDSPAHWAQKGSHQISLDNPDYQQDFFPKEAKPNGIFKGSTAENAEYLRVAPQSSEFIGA
# Chain of Fibroblast growth factor 10 (Homo sapiens) (O15520 whole entry, looked up): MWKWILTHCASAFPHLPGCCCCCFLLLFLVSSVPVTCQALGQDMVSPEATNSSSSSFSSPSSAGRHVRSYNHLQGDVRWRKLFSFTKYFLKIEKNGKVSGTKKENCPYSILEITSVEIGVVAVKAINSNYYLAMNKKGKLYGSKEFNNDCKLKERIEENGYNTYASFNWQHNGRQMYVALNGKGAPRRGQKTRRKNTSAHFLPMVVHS
Compound,composite z-score [1],composite z-score [2],composite z-score [3],z-score [4],composite z-score [5],composite z-score [6],composite z-score [7],composite z-score [8],composite z-score [9],composite z-score [10],composite z-score [11],z-score [12],composite z-score [13],composite z-score [14],composite z-score [15],composite z-score [16],composite z-score [17],composite z-score [18],composite z-score [19],composite z-score [20]
CC(C)(C)OC(=O)CC[C@@]1(C(=O)NCc2ccccc2)N=C(c2ccc(OCCCO)cc2)O[C@@H]1c1ccccc1,1.64,1.29,1.31,-0.791 (inactive),0.556,1.26,-0.152,0.545,0.144,0.119,1.33,-3.13,0.144,2.4,1.26,0.0077,0.14,0.92,2.67,2.97
CO[C@@H]1COC(=O)[C@H](C)NC(=O)CC=C[C@@H](C)[C@H](OC)COC(=O)[C@H](C)NC(=O)CC=C[C@H]1C,0.343,-0.58,-0.717,-0.415 (inactive),0.43,0.57,0.55,0.66,0.503,0.136,0.0508,-0.0787,0.787,-0.202,-1.26,-0.0684,-0.223,-0.248,0.0309,-0.59
CCOC(=O)C[C@H]1[C@H](OC(=O)c2ccccc2-c2ccccc2)[C@@H](NC(=O)C2CCCCC2)c2cc(OCCCO)ccc2N1C(=O)c1ccccc1,0.253,-0.116,-0.489,-1.02 (inactive),1.43,0.524,0.797,0.437,0.436,0.16,0.0771,-1.4,1.13,-0.0784,-0.083,-0.213,-0.283,-0.0502,0.584,0.148
O=C1O[C@@H](c2ccccc2)[C@@H](c2ccccc2)N2[C@@H](c3ccccc3OCCO)[C@]3(C(=O)Nc4ccc(C#CC5=CCCCC5)cc43)[C@@H](C(=O)O)[C@H]12,1.17,0.702,0.51,-2.47 (inactive),0.289,1.04,0.309,0.87,0.471,1.09,0.799,-2.28,0.0802,1.7,0.957,-0.0539,0.13,0.0014,0.612,1.77
COCCOC(=O)N1C(=O)[C@@]2(c3cc(C#CC4(O)CCCCCC4)ccc31)[C@H](C(=O)N1CCCCCCC1)[C@H]1C(=O)O[C@H](c3ccccc3)[C@H](c3ccccc3)N1[C@@H]2c1ccc(O)cc1,1.26,2.22,1.55,-0.0148 (inactive),0.808,1.11,0.251,1.34,0.716,1.89,0.554,-0.937,0.333,1.31,0.639,0.629,1.9,2.13,3.24,1.73
CCC(=O)[C@]12O[C@@]3([C@@H]4C(=O)OCC[C@@H]41)N(Cc1ccccc1)C(C)=C(C(=O)OC)[C@@H](c1ccccc1)N3C2=O,0.401,-0.393,-0.314,-1.15 (inactive),0.0848,-0.588,-0.0835,-0.782,-0.0297,1.47,-2.88,0.286,0.271,-0.146,-0.0047,-0.16,-0.0653,-0.196,-0.398,-0.621
